Source: PubChem (several laboratories)
HIF act: HIF pathway transcriptional activation; U2OS HRE-luciferase reporter, luminescence; normalized: DMSO 0%, desferrioxamine 100%; activation, % at 7.5 µM (by protocol); 0.32% of 300,000 active;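 active = mean activation of at least 10% of the iron chelator positive control signal, with at least half of replicates also reaching 10%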
VLA-4 inh: inhibition in a human VLA-4 binding assay | VLA-4 expressing cells, ligand binding flow cytometry | P13612 | 0.2% of 330,000 active | inhibition, % (about 7 µM as worked out from the volumes in the protocol); in the data active = inhibition above about 50%
AI-2 QS modul: modulators of Vibrio harveyi AI-2 quorum sensing system; AID 2094; activity change, % at 7.5 µM; 0.4% of 300,000 active; Vibrio harveyi JMH597 AI-2 luminescence/OD600 ratio, 9 h; active compounds read low; strain lacks LuxN and CqsS sensors; 0 = neutral-control median; in the data active = activity change below about -75%, passing the limit was not always enough;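 note: luminescence divided by OD600 gain over 9 h not by final OD600 alone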
Platelet DG rel: platelet dense granule release activity; inhibition, %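 (compounds screened at 7.5 µM in platelet-rich plasma)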; 0.22% of 300,000 active; human platelet-rich plasma, SFLLRN dense granule ATP release, luminescence;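 active = mean replicate score, as percent of positive control, at or above 50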
CHT allo act: allosteric activators of human choline transporter CHT | CHT-expressing cells, membrane potential dye, choline EC20; active compounds read high; LV-AA mutant CHT in HEK293 cells | B-score at 10 µM | 0.49% of 310,000 active | AID 488977;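 active = initial fluorescence not abnormally high and integrated response B-score, plate-corrected, over 3 SD above library mean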
Target sequence (Q9GZV3 whole entry, looked up): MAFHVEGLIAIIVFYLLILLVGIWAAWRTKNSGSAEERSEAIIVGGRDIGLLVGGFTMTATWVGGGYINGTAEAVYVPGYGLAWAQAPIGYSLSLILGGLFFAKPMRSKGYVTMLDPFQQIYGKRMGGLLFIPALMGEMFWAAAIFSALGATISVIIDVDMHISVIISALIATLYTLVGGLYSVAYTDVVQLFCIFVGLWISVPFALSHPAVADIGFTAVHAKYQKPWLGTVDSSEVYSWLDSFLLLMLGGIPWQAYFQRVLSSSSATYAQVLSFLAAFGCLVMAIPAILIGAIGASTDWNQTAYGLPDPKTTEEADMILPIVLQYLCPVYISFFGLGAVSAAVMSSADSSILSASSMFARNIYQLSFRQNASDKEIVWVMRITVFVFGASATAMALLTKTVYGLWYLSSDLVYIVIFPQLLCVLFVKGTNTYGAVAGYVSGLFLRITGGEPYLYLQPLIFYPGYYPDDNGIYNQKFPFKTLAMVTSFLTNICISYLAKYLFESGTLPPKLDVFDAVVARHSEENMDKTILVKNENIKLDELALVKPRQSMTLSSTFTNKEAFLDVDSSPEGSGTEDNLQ
CHT block: inhibitors of human choline transporter CHT | Q9GZV3 | CHT-expressing cells, membrane potential dye, choline response; active compounds read low | B-score at 10 µM | 0.86% of 310,000 active | AID 488975;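 active = B-score over 3 SD under the library average, and starting fluorescence ratio not unusually high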;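 note: choline stimulus applied at its EC90 after an EC20 pre-addition; B-score computed on integrated fluorescence ratio after choline addition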
CHT block conf: human CHT inhibition, confirmatory screen; shares compounds with CHT block; CHT activity remaining % of control (active compounds read low), % at 10 µM; CHT-expressing cells, choline membrane potential dye; LV-to-AA substituted CHT, HEK293 cells; 70% of 2,400 active;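 active = choline transporter activity left, mean of duplicates at 10 µM, below buffer-only control mean minus 3 SD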;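 note: depolarization triggered by choline at its EC90 following an EC20 pre-addition; 0% = hemicholinium-3 full block and 100% = buffer-only control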
HEK293 MPD ctr: activity in parental HEK293 cells lacking CHT | shares compounds with CHT block | membrane potential dye, choline response; active = decrease or increase beyond buffer ±3SD | membrane potential ratio readout (active if shifted either direction beyond buffer ±3SD; no single direction) at 10 µM | 4% of 2,400 active;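 note: parental cells lack the transporter so any hit is non-specific; ratio is peak minus trough fluorescence over baseline after EC90 choline challenge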
Active calls of the source: *; i = inactive; . = not tested or not shown. Most compounds without a hit are left out; they make up all but 2.2% or so of the library.

SMILES	HIF act	VLA-4 inh	AI-2 QS modul	Platelet DG rel	CHT allo act	CHT block	CHT block conf	HEK293 MPD ctr
Cc1c(Cc2ccccc2)c(=O)oc2cc(O)ccc12	0	7	14	-3	i	-6.5*	i	i
CCOC(=O)c1cc(S(=O)(=O)Nc2ccc(OC)cc2OC)cn1C	0	23	-16	2	i	i	.	.
Cc1ccccc1NC(=S)NNC(=O)c1ccncc1	0	14	20	-1	i	-6.1*	61%*	i
O=C(Nc1nc2c(Br)cccc2s1)C1CC1	1	-28	9	16	i	-5.7*	i	i
COc1ccc(OCC(=O)N/N=C/C=C/c2ccccc2)cc1	0	6	24	-3	i	-7.9*	69%*	i
CC(=O)N(C)c1ccc(OCC(O)CN(c2ccccc2C)S(=O)(=O)c2ccc(C)cc2)cc1 (stereo not drawn)	0	1	-5	24	i	-18*	-11%*	i
CCOC(=O)c1cccc(NC(=O)CCS(=O)(=O)c2cccc3nsnc23)c1	1	3	14	3	i	-8.3*	36%*	i
CC(C)(C)c1nc(SCC(=O)Nc2nc3c(s2)CCCC3)c2ccccc2n1	.	11	19	-4	i	i	.	.
COc1cc(C(=O)Nc2cc(C(F)(F)F)ccc2N2CCOCC2)ccc1OCC(=O)N1CCOCC1	-1	14	15	0	i	i	.	.
CC(=O)c1cccc(OCC(=O)c2cc(C)n(-c3cc(C)on3)c2C)c1	0	-2	11	5	i	-5*	63%*	i
CCOc1ccc(OCCSc2nc3ccccc3o2)cc1	0	2	23	-1	i	i	.	.
CCOc1nc(-c2ccccc2)ncc1Oc1ccccc1	0	3	20	3	i	-5*	i	i
O=C(NCc1cccc(C(F)(F)F)c1)c1cc(Cl)ccc1Cl	0	23	1	-2	i	-5.8*	i	i
COc1ccc(C(CCN2CCCC(C)C2)c2c(OC)cc(OC)c3c(-c4ccccc4)cc(=O)oc23)cc1 (stereo not drawn)	0	8	14	5	i	-5.7*	50%*	i
Cc1ccc(-c2cc3ncc(C#N)c(N)n3n2)cc1	2	2	15	5	i	i	.	.
COc1ccc(-n2nc(C(=O)NCC(=O)NCCN(C)C)c3ccccc3c2=O)cc1	1	-2	11	7	i	i	.	.
CCCCn1c(SCn2nnc3ccccc3c2=O)nc2cc(S(N)(=O)=O)ccc21	0	5	12	-6	i	-6.2*	49%*	i
CC(=O)/C(C#N)=C1\NC(=O)C(Cc2ccc(C)c(Cl)c2)S1 (stereo not drawn)	0	-3	31	-3	i	-7*	i	i
CCOC(=O)CSc1nnc(CNc2ccccc2Cl)n1-c1ccccc1	0	3	15	2	i	-5.3*	i	i
CCOc1cccc(-c2nn(-c3ccccc3)cc2/C=C(/C#N)C(=O)NCCCn2ccnc2)c1	0	-11	11	12	i	-9.2*	61%*	i
CCCCc1cc(=O)oc2cc(O)cc(O)c12	0	-1	-40	-3	i	-7.9*	40%*	i
CC(=O)Oc1cc2c3c(c1)/C(=C1/SC(=S)NC1=O)C(=O)N3C(C)(C)C=C2C	0	-5	27	13	i	-6.8*	37%*	i
CCCC[n+]1c(C)sc2cc(OC)ccc21	0	-48	22	9	i	i	.	.
O=[N+]([O-])c1ccc(/C=C/c2ccc3cccc([N+](=O)[O-])c3n2)cc1	0	2	-5	3	i	i	.	.
CCOC(=O)c1c(C)n(C)c2ccc(O)c(CN3CCC(C)CC3)c12	0	6	28	-1	i	-14*	20%*	4.2*
SMILES	HIF act	VLA-4 inh	AI-2 QS modul	Platelet DG rel	CHT allo act	CHT block	CHT block conf	HEK293 MPD ctr
Cc1ccc(NC(=O)c2ccc(Cn3cc([N+](=O)[O-])cn3)cc2)c(C)c1	0	7	-5	3	i	-5.2*	42%*	i
CS(=O)(=O)C1=NSC2=NC(=O)/C(=C\c3ccc(OS(=O)(=O)c4ccccc4)cc3)C(=N)N21	0	3	20	12	i	-6.6*	58%*	i
CCCCCCn1c(=O)c(F)cn(Cc2ccc(OC)c([N+](=O)[O-])c2)c1=O	-1	-6	20	-2	i	-6.7*	i	i
Cc1nn(CC(=O)NC(=O)NC2CCCC(C)C2C)c(=O)c(C#N)c1C (stereo not drawn)	-1	13	7	8	i	i	.	.
COc1ccc(N2CCN(C(=O)c3ccccc3NC(=O)c3ccccc3)CC2)cc1	1	1	5	-9	i	i	.	.
O=C(CC1(CC(=O)N2CCOCC2)CCCC1)Nc1ccccc1	.	6	.	.	.	.	.	.
COc1ccc(OCc2cccc(C(=O)Nn3cc([N+](=O)[O-])cn3)c2)cc1	-2	5	-2	1	i	-7.1*	69%*	i
COc1cc(Cl)c(C)cc1NC(=O)CN1C(=O)C2CC=CCC2C1=O (stereo not drawn)	.	-19	.	.	.	.	.	.
O=C(CNC(=O)c1ccccc1Cl)NCCc1cccs1	.	10	.	.	.	.	.	.
O=C(N/N=C/c1cccs1)c1cccc(S(=O)(=O)Nc2ccc(Cl)cc2)c1	0	9	16	-5	i	-5.5*	i	i
CC(=O)NC(c1cc(Cl)c2cccnc2c1O)C(C)C (stereo not drawn)	.	-5	.	.	.	.	.	.
Cc1nn2c(N3CCCC3)c3c(nc2c1-c1ccccc1)CCC3	0	2	30	5	i	i	.	.
O=C(O)COc1cccc(NC(=O)c2ccccc2)c1	-1	0	22	0	i	i	.	.
